Measured values from PubChem BioAssay (NCI).
Where “and” joins values, the source holds several entries; their conditions need not be identical. Equal values may be shown once. About 83,000 compounds went through this panel and 20% of them were active in at least one assay; those are over-represented in the sample as a whole.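 48-hour exposure, single concentration, 96-well plates; percent growth endpoint where 0 means no net growth. Active: below 10.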 Calls of active or inactive are those of the source.

Tests used:
Test in all cases: NCI-60 one-dose screen, 48 h (100 = growth as untreated, 0 = no growth, -100 = all killed)
[1] = test system: HCT-15 colon; conditions: 10 µM unless noted
[2] = test system: HT29 colon; conditions: 10 µM unless noted
[3] = test system: SNB-75 CNS; conditions: 10 µM unless noted
[4] = test system: U251 CNS; conditions: 10 µM unless noted
[5] = test system: PC-3 prostate; conditions: 10 µM unless noted
[6] = test system: SK-MEL-5 melanoma; conditions: 10 µM unless noted
[7] = test system: UACC-62 melanoma
[8] = test system: LOX IMVI melanoma; conditions: 10 µM unless noted
[9] = test system: SK-MEL-28 melanoma; conditions: 10 µM
[10] = test system: SK-MEL-2 melanoma; conditions: 10 µM unless noted
[11] = test system: EKVX NSCLC; conditions: 10 µM unless noted
[12] = test system: TK-10 renal
[13] = test system: ACHN renal; conditions: 10 µM unless noted
[14] = test system: CAKI-1 renal; conditions: 10 µM unless noted
[15] = test system: A498 renal; conditions: 10 µM unless noted
[16] = test system: CCRF-CEM leukemia; conditions: 10 µM unless noted
[17] = test system: MOLT-4 leukemia; conditions: 10 µM unless noted
[18] = test system: SNB-19 CNS; conditions: 10 µM unless noted
[19] = test system: UO-31 renal; conditions: 10 µM unless noted
[20] = test system: SR leukemia; conditions: 10 µM unless noted

In the case of Cc1ccc(C(=O)OC(C(=O)O)C(OC(=O)c2ccc(C)cc2)C(=O)O)cc1 (configuration not stated) (tested in a mixture with another compound), the growth [1] is reported as 16.3% (inactive), the growth [2] is reported as 23% (inactive) and the growth [3] is reported as 55% (inactive). The growth [4] was 54.3% (inactive), the growth [5] was 29.4% (inactive) and the growth [6] was 14.7% (inactive). The growth ([7]; 10 µM) was 45% (inactive), the growth [8] was 56.2% (inactive) and the growth [9] was 57.7% (inactive). The growth [10] was 77.1% (inactive), the growth [11] was 32.7% (inactive) and the growth ([12]; 10 µM) was 93.2% (inactive). For the same molecule, the growth [13] was 66% (inactive), the growth [14] was 50.7% (inactive) and the growth [15] was 77.7% (inactive). For the same molecule, the growth [16] was 23% (inactive) and the growth [17] was 35.9% (inactive).

With CN1CCN(c2ccc([N+](=O)[O-])c3no[n+]([O-])c23)CC1 the growth [1] was -56.3% (active), the growth [2] was -51.8% (active) and the growth [3] was -78.2% (active). The growth [18] was -30.5% (active), the growth [4] was -95.6% (active) and the growth [5] was -65.9% (active). For the same molecule, the growth [6] was -46.6% (active), the growth ([7]; 10 µM) was -58.8% (active) and the growth [8] was -46.2% (active). For the same molecule, the growth [9] was 17.3% (inactive), the growth [10] was -80.5% (active) and the growth [11] was -34.4% (active). The growth [19] was -48.4% (active), the growth ([12]; 10 µM) was -95.4% (active) and the growth [13] was -84% (active). For the same molecule, the growth [14] was -75.2% (active), the growth [15] was -34.8% (active) and the growth [16] was -30.6% (active). For the same molecule, the growth [17] was -46% (active).

For C[C@H]1CCC/C=C/[C@@H]2C[C@H](O)C[C@H]2[C@H](O)/C=C/C(=O)O1, the growth [1] was -28.2% (active), the growth [2] was -53.5% (active) and the growth [3] was -19.7% (active). For the same molecule, the growth [18] was 38.3% (inactive), the growth [4] was 20.6% (inactive) and the growth [5] was -14.6% (active). For the same molecule, the growth [6] was -96.7% (active), the growth ([7]; 10 µM) was 20.9% (inactive) and the growth [8] was -69.4% (active). The growth [10] was -21.5% (active), the growth [11] was 11.1% (inactive) and the growth [19] was -22.9% (active). The growth ([12]; 10 µM) was -31.1% (active), the growth [13] was 1.27% (active) and the growth [14] was -2.67% (active). The growth [15] was -37.1% (active), the growth [16] was 7.53% (active) and the growth [17] was -7.93% (active). The growth [20] was -6.07% (active).

In the case of COc1ccccc1/C=C(/C)[N+](=O)[O-], the growth [1] is reported as 32.3% (inactive) and 99.8% (inactive), the growth [2] is reported as 54.7% (inactive) and 88.8% (inactive) and the growth [3] is reported as 68.3% (inactive) and 85% (inactive). The growth [18] was 73.9% (inactive) and 107% (inactive), the growth [4] was 83% (inactive) and 98.7% (inactive) and the growth [5] was 90.3% (inactive) and 84.7% (inactive). The growth [6] was 80.3% (inactive) and 102% (inactive), the growth ([7]; 10 µM) was 58.1% (inactive) and 103% (inactive) and the growth [8] was 22.2% (inactive) and 92.2% (inactive). The growth [9] was 83.3% (inactive) and 116% (inactive), the growth [10] was 94.8% (inactive) and 85.9% (inactive) and the growth [11] was 90.8% (inactive) and 98.4% (inactive). The growth [19] was 78.7% (inactive) and 83.1% (inactive), the growth ([12]; 10 µM) was 75.2% (inactive) and 95% (inactive) and the growth [13] was 71.1% (inactive) and 107% (inactive). The growth [14] was 85.8% (inactive) and 95.1% (inactive), the growth [15] was 99.1% (inactive) and 118% (inactive) and the growth [16] was 8.42% (active) and 99.5% (inactive). For the same molecule, the growth [17] was 13.9% (inactive) and 102% (inactive) and the growth [20] was 10% (inactive) and 92.3% (inactive).

With Oc1cc[c]([Hg][Cl])cc1 the growth [1] was 91.4% (inactive), the growth [2] was 100% (inactive) and the growth [3] was 92.3% (inactive). For the same molecule, the growth [18] was 100% (inactive), the growth [4] was 85.9% (inactive) and the growth [5] was 99.7% (inactive). For the same molecule, the growth [6] was 74.5% (inactive), the growth ([7]; 10 µM) was 92.1% (inactive) and the growth [8] was 71.3% (inactive). For the same molecule, the growth [9] was 74.5% (inactive), the growth [10] was 70.2% (inactive) and the growth [19] was 100% (inactive). The growth ([12]; 10 µM) was 110% (inactive), the growth [13] was 99% (inactive) and the growth [14] was 110% (inactive). The growth [15] was 107% (inactive), the growth [16] was 55.2% (inactive) and the growth [17] was 65.2% (inactive). For the same molecule, the growth [20] was 38.2% (inactive).

With CC1CCC2(NC1)OC1CC3C4CCC5CC(OC6OC(CO)C(OC7OC(CO)C(O)C(OC8OCC(O)C(O)C8O)C7OC7OC(CO)C(O)C(O)C7O)C(O)C6O)CCC5(C)C4CCC3(C)C1C2C (configuration not stated) the growth ([7]; 100 µM) was -77.3% (active) and -86.4% (active) and the growth ([12]; 100 µM) was -97.4% (active) and -87.3% (active).

COC1=C(C)C(=O)C2=C(C1=O)C(CO)N1C(C#N)C3CC4C(C1C2N1CCOC41)N3C (configuration not stated) was tested, and the growth [1] was -29.8% (active), the growth [2] was -47.7% (active) and the growth [18] was 8.12% (active). For the same molecule, the growth [4] was -9.96% (active), the growth [5] was -40.2% (active) and the growth [6] was -90.1% (active). The growth ([7]; 10 µM) was -81.2% (active), the growth [8] was -21.2% (active) and the growth [10] was -58.4% (active). The growth [11] was 0.181% (active), the growth ([12]; 10 µM) was -28.8% (active) and the growth [13] was -9.01% (active). The growth [14] was -23.1% (active), the growth [15] was -67.7% (active) and the growth [16] was -37.8% (active). The growth [17] was -2.61% (active) and the growth [20] was -19.5% (active).

In the case of COC1CC(CC2CCC(C)C(C(C)C(=O)O)O2)OC2(OC(C)(C3CCC(C)(C4OC(C5OC(O)(CO)C(C)CC5C)CC4C)O3)CC2C)C1C (configuration not stated), the growth [1] is reported as 5.7% (active), the growth [2] is reported as -0.662% (active) and the growth [3] is reported as -60.6% (active). For the same molecule, the growth [18] was -2.87% (active), the growth [4] was 3.01% (active) and the growth [5] was 5.39% (active). The growth [6] was -96.3% (active), the growth ([7]; 10 µM) was -98.8% (active) and the growth [8] was 11.3% (inactive). The growth [10] was -61.3% (active), the growth [11] was 19.1% (inactive) and the growth [19] was 13.3% (inactive). The growth ([12]; 10 µM) was 4.27% (active), the growth [13] was 16.2% (inactive) and the growth [14] was 8.78% (active). The growth [15] was -68.8% (active), the growth [16] was -27.1% (active) and the growth [17] was -36.2% (active). For the same molecule, the growth [20] was -28.8% (active).
